# Measurements reported in paper PMC7819943, “Rice protein-binding microarrays: a tool to detect cis-acting elements near promoter regions in rice”.
# The full ranking holds about 68,000 sequences; the median of “fluorescence intensity (a.u.)” is about 9,100, and the highest 2% start at about 16,000. Only a selection was taken, and the highest values are over-represented in it overall.
# Target: OsWRKY34 (Oryza sativa, UniProt Q0JBA9 1-250)
# Test: protein-binding microarray (RPBM); PBS, 2% BSA, 51.3 ng/ul salmon testes DNA, 50 uM zinc acetate, 200 nM TF, 25 C, 1 h; high values mean tight binding
# Conditions: protein: recombinant; tags: N-terminal polyhistidine and DsRed monomer fusion (pET32a); label: CyDye5-dUTP incorporated in the synthesized complementary strand; 3' TTTTT single-stranded linker to array surface; dsDNA, one strand shown
# How it was run: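 Ni–NTA purification followed expression in E. coli BL21-CodonPlus of transcription factors fused N-terminally to a polyhistidine tag and DsRed. At 200 nM in PBS with 2% BSA, salmon testes DNA and 50 µM zinc acetate, the protein was incubated for 1 h at 25 °C with a custom Agilent array that had been primer-extended with Cy5-dUTP and blocked with 2% BSA. After washing, the array was read on an Axon 4000B scanner. The binding signal is per-feature fluorescence intensity in arbitrary units.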
# Sequence of OsWRKY34 (Q0JBA9 entry or part of it): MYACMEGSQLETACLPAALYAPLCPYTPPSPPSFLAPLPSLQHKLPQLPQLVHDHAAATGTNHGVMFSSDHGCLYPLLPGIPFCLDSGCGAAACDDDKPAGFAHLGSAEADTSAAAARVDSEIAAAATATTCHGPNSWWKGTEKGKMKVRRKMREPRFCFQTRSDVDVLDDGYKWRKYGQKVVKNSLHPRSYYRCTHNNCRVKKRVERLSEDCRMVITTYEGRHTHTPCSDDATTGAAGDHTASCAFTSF
row,Sequence,binding signal
1,GGAGGAGGGGTGGGGTGTTGAGCCCTGGAGAAGCCACCGCCGGAGTCACCTAGTGCAG,21000 fluorescence intensity (a.u.)
2,TGGAGGAGGGGAGGCCGGGGATTGTTTTTATAGGGGAGGGCGGAGTCACCTAGTGCAG,30500 fluorescence intensity (a.u.)
3,TTTTCTTTTTCAATGTATGATTCTGTTGACTTTTCAGATACGGAGTCACCTAGTGCAG,11600 fluorescence intensity (a.u.)
4,AACTAGGTCCCTCGGCGGTTTTGACTCCTGTTTTGTCCAACGGAGTCACCTAGTGCAG,12500 fluorescence intensity (a.u.)
5,AATTTTTATATTGTTGACCTGCAGATCCTTATGTTGGACTCGGAGTCACCTAGTGCAG,8260 fluorescence intensity (a.u.)
6,GGCTGCTTCAGGGGCGTGGGAGAGGTTTGGGGTTGGTTCACGGAGTCACCTAGTGCAG,16000 fluorescence intensity (a.u.)
7,CTCTCTCACTCTTCTCCCTCTTCTCACCACCAGACGCCATCGGAGTCACCTAGTGCAG,8850 fluorescence intensity (a.u.)
8,CTTGGTGGTTCTTTTCTTCTTCTAGATTTATCCCCATTTTCGGAGTCACCTAGTGCAG,16700 fluorescence intensity (a.u.)
9,ACGAACCTAAGCACTTCCAAATCAAATCAATCAAAGCTCTCGGAGTCACCTAGTGCAG,56100 fluorescence intensity (a.u.)
10,GCGATGTCGGTGTGTGGGTGGTGGTATATTTTTCCTTTTTCGGAGTCACCTAGTGCAG,18000 fluorescence intensity (a.u.)
11,GTTTCCATTTATCTGTTCGCAGTCAGTTCCAAGAAGTACCCGGAGTCACCTAGTGCAG,8340 fluorescence intensity (a.u.)
12,CGGGTTCAATATATTGTTTTTTTTAAGACTGGTTCAATATCGGAGTCACCTAGTGCAG,8880 fluorescence intensity (a.u.)
13,TTTTTTTTACCGGCCTAGTTGACCACCAACCAAGCAGTACCGGAGTCACCTAGTGCAG,10100 fluorescence intensity (a.u.)
14,ATTCTGTTGCGTCATCATGTTCCTGTCTACAGAGCTATACCGGAGTCACCTAGTGCAG,8840 fluorescence intensity (a.u.)
15,ACAAATTCCTGACTTCACGGTTTTCTATTTGGTTGTAATACGGAGTCACCTAGTGCAG,9590 fluorescence intensity (a.u.)
16,GCGTTTTCGGCGGGGAACGCGGGGAGGCGGGTGGGGTTGACGGAGTCACCTAGTGCAG,21800 fluorescence intensity (a.u.)
17,GTATACCTGCGCGTATACGGATGTTTTCGGCGTACATTAACGGAGTCACCTAGTGCAG,8390 fluorescence intensity (a.u.)
18,GTGATGTGCTGCAACCTCGCCGCCAGCCGCGCCCTGTGCGCGGAGTCACCTAGTGCAG,8560 fluorescence intensity (a.u.)
19,ACCGTCCTCCTCGTCACCCACCAGCTCGACTTCCTCCGCACGGAGTCACCTAGTGCAG,8200 fluorescence intensity (a.u.)
20,AATGGGTGTTTTTTTAGTTGTTGTGTGTGTTTGGACGATTCGGAGTCACCTAGTGCAG,10400 fluorescence intensity (a.u.)
21,CTTTCCTGTACTATTTTACTGTCCGATTTACAACATGTGACGGAGTCACCTAGTGCAG,12900 fluorescence intensity (a.u.)
22,TGGGAAGTACATATGTAATGTTGTTTATTTATTTTTGTTTCGGAGTCACCTAGTGCAG,9860 fluorescence intensity (a.u.)

row,Sequence,binding signal
1,CGACGAGCGAGAGGTAGGTGAGAGAGAGACGGGCGGCGAACGGAGTCACCTAGTGCAG,65100 fluorescence intensity (a.u.)
2,TGTCGCCATCGTATCACCGTCGCGTCGCCATCCCGTCGCCCGGAGTCACCTAGTGCAG,8070 fluorescence intensity (a.u.)
3,TCGGTCGGGTCGGGTCGGGTCGCGTCGCGTGGGCTGCATGCGGAGTCACCTAGTGCAG,12200 fluorescence intensity (a.u.)
4,AAAGCCTGTGGCCACATCTTATCTTTTCCATCCTTTGCATCGGAGTCACCTAGTGCAG,8040 fluorescence intensity (a.u.)
5,TAGGTTTTTTTTTACTTTTTAACTTGGCTGATTTTATTGACGGAGTCACCTAGTGCAG,8760 fluorescence intensity (a.u.)
6,AATTCTTTTGTCGTATTATCCTATCTACTTCCACTTATAACGGAGTCACCTAGTGCAG,8560 fluorescence intensity (a.u.)
7,GAGTGCCTATTCAATTGCCTTTTGTTTGTCAACGTTTCTCCGGAGTCACCTAGTGCAG,8080 fluorescence intensity (a.u.)
8,TTTTGCTACAGTGCTCGGATATATCTGGGACGTCCATTTTCGGAGTCACCTAGTGCAG,10200 fluorescence intensity (a.u.)
9,TCTCTCGCCGATTCCGCCACCGCCGCCGCGCCGCGCCTCGCGGAGTCACCTAGTGCAG,9420 fluorescence intensity (a.u.)
10,TTTTTCTCGTTTGCCGTGTCACCGCGTGAGTTGCGCGGGGCGGAGTCACCTAGTGCAG,11700 fluorescence intensity (a.u.)
11,GCAATTTGCCTCTTTGTTCCTCATAGTCCAGACACAATTCCGGAGTCACCTAGTGCAG,9840 fluorescence intensity (a.u.)
12,TTTATTATTAGTCTAAGTTTAATACTTCTTATTAGTGTCACGGAGTCACCTAGTGCAG,8180 fluorescence intensity (a.u.)
13,TTCTTCTTCTGCCATTCCATCCATCCACCGCCGCCTCCGCCGGAGTCACCTAGTGCAG,8380 fluorescence intensity (a.u.)
14,GCCCTACTCTACCCCTAGCCCTCCGCGCGGCTGCCGTCGACGGAGTCACCTAGTGCAG,8970 fluorescence intensity (a.u.)
15,TCTCTGGTGGCTCCCTGGCGCTCCTCTTCACTCCATCCTCCGGAGTCACCTAGTGCAG,9090 fluorescence intensity (a.u.)
16,ATTGCAGCCTTCGCCTCCTTTCCTTCAGGTACACATATTGCGGAGTCACCTAGTGCAG,9850 fluorescence intensity (a.u.)
17,CTAGCTTCGCCATCCACATTCTTCTTGCTTCTTGCTCCTCCGGAGTCACCTAGTGCAG,12700 fluorescence intensity (a.u.)
18,GGAGAGGAGCGGGCGGGTTGGTGTTGGGAAGGGAGGGATGCGGAGTCACCTAGTGCAG,18200 fluorescence intensity (a.u.)
19,TATCCGGTTTTCTGGTTGAGGGGTATGAATTAGATTCGACCGGAGTCACCTAGTGCAG,10200 fluorescence intensity (a.u.)
20,CTTTCCTTGCGCTGTTCTTCGCTTCATCCATCCATCAGCTCGGAGTCACCTAGTGCAG,10800 fluorescence intensity (a.u.)
21,GCTGTGGGTAGGCCGGCGCCGCCGGCCGACGGGTGGGGAGCGGAGTCACCTAGTGCAG,8420 fluorescence intensity (a.u.)
